The results in this text go back to PubChem BioAssay AID1259418 (Broad Institute, 2018).

Out of some 3,400 compounds screened, about 840 (25%) were called active. Not shown: some 11% with an inconclusive outcome. The list is a sample of the results. Entries with a potency or affinity are not part of this list. A number with no mark means an inactive call.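 The calls were made as follows: active = fitted half-maximal concentration of signal decrease at or below twice the sample's top tested concentration; inconclusive = flat curve between -70 and -30 percent, or poor fit; inactive = flat within 30 percent, signal rise, or potency above limit.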

The assay in a line: T. gondii growth inhibition with IFN-gamma, dose response, cell-based, ME49Luc, HeLa, luciferase, 72 h (AID 1259418). To be noted: T. gondii ME49Luc in IFN-y HeLa, hits give low values, -100% = high-dose IFN-γ control wells; at 19.5 µM unless noted.
In the case of `Clc1ccc(-c2nc(N3CCCc4ccccc43)c3ccccc3n2)cc1`, the max activity was 10.7% [at 0.35 µM].

For the molecule `Cc1nc(-c2cc(S(=O)(=O)N3CCCCC3C)c(C)s2)sc1C` (stereo not given), the max activity is -14.7% [at 5 µM]. On to `Cc1nc(-c2ccc(F)cc2)sc1-c1ccc(SCc2cccc(C(F)(F)F)c2)nn1`, for which the max activity was -7.18% [at 0.16 µM]. The same measure for `Cc1cccc(-c2nc(Cn3nnc(-c4nc(-c5ccc(Cl)c(F)c5)no4)c3C)c(C)o2)c1`: 6.89%; for `COc1ccc2c(c1)NC1(CCN(C(=O)Cc3cccs3)CC1)c1cccn1-2`: -16.4% [at 10 µM]; for `COc1cccc(-c2nc3c(s2)CN(S(=O)(=O)c2ccc(Cl)cc2)CC3)c1`: -9.55% [at 0.16 µM]. Take `Cc1ccc(C)c(-c2coc(-c3ccc(NC(=O)c4sccc4C)cc3)n2)c1`: the max activity was 16.8% [at 10 µM]. `Cc1nc(CCNC(=O)[C@H]2CCCN2C(=O)c2ccccc2Cl)cs1`: the max activity was 13.6% [at 0.35 µM].

As for `Cc1oc(-c2cccc(Cl)c2)nc1Cn1nnc(-c2nc(-c3ccc(F)cc3)no2)c1C`, the max activity was -12.5% [at 0.16 µM].

Turning to `CCOc1ccc(-c2nc(CN3CCN(C(=O)Nc4cc(C)cc(C)c4)CC3)c(C)o2)cc1`, the max activity was -7.26% [at 0.16 µM]. Next, `CCOc1ccc(NC(=O)N2CCN(Cc3nc(-c4ccc(OCC)cc4)oc3C)CC2)cc1`: 8.47% [at 5 µM]; `CCOc1ccc(-c2nc(CN3CCN(C(=O)Nc4ccccc4CC)CC3)c(C)o2)cc1`: 11.7% [at 2.6 µM]. The same measure for `COc1ccc(OC)c(NC(=O)N2CCN(Cc3nc(-c4cccc(Cl)c4)oc3C)CC2)c1`: 24.8% [at 5 µM]. With `CCOc1ccc(-c2nc(CN3CCN(C(=O)Nc4ccccc4OCC)CC3)c(C)o2)cc1`, the max activity is 16%. With `CCOc1ccc(-c2nc(CN3CCN(C(=O)Nc4ccc(CC)cc4)CC3)c(C)o2)cc1`, the max activity is 8.87% [at 1.35 µM]. Turning to `CCOc1ccc(NC(=O)N2CCN(Cc3nc(-c4ccc(C)cc4)oc3C)CC2)cc1`, the max activity is 18.7% [at 2.6 µM]. As to `CCOc1ccc(-c2nc(CN3CCN(C(=O)Nc4ccc(C)cc4)CC3)c(C)o2)cc1`, the max activity was -22.9%.

As to `Cc1ccc(NC(=O)COc2nc(C)nc3ccccc23)c(Br)c1`, the max activity is 23.6%. Next, `COC(=O)c1cc(Cl)ccc1NC(=O)COc1nc(C)nc2ccccc12`: 15.7% [at 0.16 µM]; `Cc1[nH]c2ccccc2c1C(=O)C(=O)NC1CC(=O)N(c2ccccc2)C1` (stereo not given): 12.7% [at 2.6 µM]; `Cc1nc(CCNC(=O)C2CCN(S(=O)(=O)c3cnn(C(F)F)c3C)CC2)cs1`: 8.74% [at 0.68 µM]. `Cc1ccoc1C(=O)N1CC[C@H]2CO[C@@H](CN3CCN(C)CC3)[C@@H]2C1`: the max activity is 14.9%. In the case of `COc1cc(OC)c(NC(=O)COc2nc(C)nc3ccccc23)cc1Cl`, the max activity is 39.9%.

In the case of `CCc1nc(OCC(=O)Nc2ccccc2OC)c2ccccc2n1`, the max activity is 14.6% [at 0.35 µM].

Turning to `CSc1cccc(NC(=O)COc2nc(C)nc3ccccc23)c1`, the max activity is 16.7% [at 5 µM]. Take `CCOc1ccc(-c2nc(CN3CCN(C(=O)Nc4ccc(C)c(Cl)c4)CC3)c(C)o2)cc1`: the max activity is 18% [at 0.16 µM]. The same measure for `CCOc1ccc(-c2nc(CN3CCN(C(=O)Nc4cccc(C)c4)CC3)c(C)o2)cc1`: 6.07%. Regarding `Cc1ccc(-c2nc(CN3CCN(C(=O)Nc4ccc(C)cc4Cl)CC3)c(C)o2)cc1`, the max activity is 13.8% [at 2.6 µM]. As to `CCOc1ccc(-c2nc(CN3CCN(C(=O)Nc4ccccc4Cl)CC3)c(C)o2)cc1`, the max activity was 227%. For the molecule `Cc1ccc(C(=O)Nc2c(C(=O)N3CCN(c4ncccn4)CC3)[nH]c3ccccc23)cc1`, the max activity is 15.6% [at 0.68 µM]. In the case of `COc1cccc(CNC(=O)COc2nc(C)nc3ccccc23)c1OC`, the max activity was 25.6%. Regarding `COc1ccc(-c2nc(Nc3cc(C)cc(C)c3)c3ccccc3n2)cc1`, the max activity was -19.1% [at 0.35 µM]. In the case of `Brc1ccc(Nc2c3ccccc3nc3ccccc23)cc1`, the max activity was 36.4% [at 5 µM]. Turning to `CN1CCN(C(=O)c2nn(C)c3c2CCN(S(C)(=O)=O)C3)CC1`, the max activity was 18.7% [at 10 µM]. As for `O=C(Cc1ccccn1)N1CC(=O)N2[C@H](C1)[C@@H](c1ccc(C#CCC3CCCC3)cc1)[C@@H]2CO`, the max activity is 6.79% [at 0.3 µM]. Regarding `Cc1ccc(-c2coc(-c3ccc(NC(=O)NCc4cccc(F)c4)cc3)n2)c(C)c1`, the max activity is 17.3%. Consider `Cc1ccc(C)c(-c2coc(-c3ccc(NC(=O)Nc4ccccc4F)cc3)n2)c1`, for which the max activity is -23.6% [at 0.16 µM].

On to `Cc1ccc(-c2coc(-c3ccc(NS(=O)(=O)c4cccc(Cl)c4)cc3)n2)cc1C`, for which the max activity was -24.2% [at 0.35 µM]. `CCc1c(C)sc2c1CCN(Cc1nc(-c3cccc(C)c3)oc1C)C2c1ccccc1` (stereo not given): the max activity was 5.74% [at 10 µM].

As to `COc1ccc(CCNC(=O)CC2Nc3c4ccccc4nc(=S)n3C2=O)cc1OC` (stereo not given), the max activity was 17% [at 0.16 µM]. For `CCc1ccc2c(c1)cc(S(=O)(=O)c1ccccc1)c(=O)n2CC(=O)NCc1ccc(F)cc1`, the max activity is 15.5%. As to `Cc1ccc(C(=O)Nc2ccc(-c3nc(-c4ccc(C)cc4)co3)cc2)cc1`, the max activity was 113% [at 10 µM].

As to `O=C(CCn1nnc2cc(-c3noc(-c4cccc5[nH]ccc45)n3)ccc21)N1CCCC1`, the max activity is 43%.

As to `Cc1ccc(NS(=O)(=O)c2cc3c4c(c2)CCC(=O)N4CCC3)cc1C`, the max activity was -11.9%. For `Cc1cccc(C)c1NS(=O)(=O)c1cc2c3c(c1)CCC(=O)N3CCC2`, the max activity is -22%. Take `Cc1ccc(NS(=O)(=O)c2cc3c4c(c2)CCC(=O)N4CCC3)c(C)c1`: the max activity was 4.48% [at 2.6 µM].

As to `COc1ccc(CNS(=O)(=O)c2cc3c4c(c2)CCC(=O)N4CCC3)cc1`, the max activity was -13.1% [at 10 µM]. Turning to `O=C1CCc2cc(S(=O)(=O)Nc3ccc4c(c3)OCCO4)cc3c2N1CCC3`, the max activity is -30% [at 0.16 µM]. As for `Cc1cc(C)c(NS(=O)(=O)c2cc3c4c(c2)CCC(=O)N4CCC3)c(C)c1`, the max activity is 8.39%. On to `O=C1CCc2cc(S(=O)(=O)NCc3ccc4c(c3)OCO4)cc3c2N1CCC3`, for which the max activity is -19.9% [at 2.6 µM].
